{"source": "paper PMC5540273", "about": "(PLoS ONE, 2017);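 further: KINOMEscan kinase panel screen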", "data": [{"tested_on": "CSNK1A1L", "conditions": "concentration: 1 μM, replicates: in singlicate; n = 1", "units": {"%Inh": "%"}, "values": [{"molecule": "CCCC(=O)Nc1n[nH]c2ncc(-c3cccc4ccccc34)cc12", "note": "[SB-642057]", "%Inh": 2}, {"molecule": "Nc1nc(N)c2nc(-c3ccccc3)[nH]c2n1", "note": "[SKF-12778]", "%Inh": 0}, {"molecule": "Cl.c1ccc(Cn2cnc3cc(Nc4ncnc5ccccc45)ccc32)cc1", "note": "[GW272142]", "%Inh": 11}, {"molecule": "COc1cccc(-n2cnc3c(N)ncnc32)c1", "note": "[SKF-97416]", "%Inh": 0}, {"molecule": "COC(=O)c1c(-c2ccccc2)c2cc(Br)ccc2c(=O)n1Cc1ccc(S(C)(=O)=O)cc1", "%Inh": 9}, {"molecule": "COc1cccc(C2=C(Nc3cccc(C(=O)O)c3)C(=O)NC2=O)c1", "note": "[SB-390770]", "%Inh": 12}, {"molecule": "O=C1NC(=O)C(c2ccccc2)=C1Nc1cccc(O)c1", "note": "[SB-390534]", "%Inh": 8}, {"molecule": "O=c1cc(N2CCOCC2)nc2n(Cc3ccc(F)c(Cl)c3)ccn12", "note": "[GSK2297099]", "%Inh": 6}, {"molecule": "Cc1nnc(-c2ccc3ncn(-c4ccc(S(C)=O)cc4)c3c2)o1", "note": "(centres unmarked)", "%Inh": 14}, {"molecule": "CCc1nc(-c2cccc(C)c2)c(-c2ccncc2)s1", "%Inh": 12}, {"molecule": "CCn1c(-c2ccoc2)nc2cnccc21", "note": "[SB-733887]", "%Inh": 0}, {"molecule": "COc1cc2ncn(-c3cc(OCc4ccc(S(C)(=O)=O)cc4)c(C(N)=O)s3)c2cc1OC", "note": "[GW869979]", "%Inh": 0}, {"molecule": "COc1ccc(-c2coc3ccc(-c4nnc(SCc5cccc(C#N)c5)o4)cc23)cc1", "%Inh": 7}, {"molecule": "Fc1cccc(CSc2nnc(-c3ccc4c(c3)CCO4)o2)c1", "%Inh": 11}, {"molecule": "Cc1ccc(Oc2ccc(Nc3ncnc4cc[nH]c34)cc2C)cn1", "%Inh": 11}, {"molecule": "COc1ccc(-n2cnc3c(N)ncnc32)cc1", "note": "[SKF-97236]", "%Inh": 7}, {"molecule": "COc1cc(Nc2nccc(N3CCC(NC(=O)C(C)c4ccc(Cl)cc4)C3)n2)cc(OC)c1OC", "note": "(centres unmarked) [GSK1379757]", "%Inh": 0}, {"molecule": "Cc1nn2c(=O)cc(N3CCOCC3)nc2n1Cc1cccc(Cl)c1Cl", "note": "[GSK2342769]", "%Inh": 22}, {"molecule": "COc1ccc(-c2cc3c(C)nc(N)nc3n([C@H]3CC[C@H](O)CC3)c2=O)cn1", "%Inh": 0}, {"molecule": "COc1cc2ncn(-c3cc(OCc4ccncc4)c(C(N)=O)s3)c2cc1OC", "note": "[GSK336313]", "%Inh": 2}, {"molecule": "COc1cc(Nc2nccc(N3CCC(NC(=O)C4COc5ccccc5O4)C3)n2)cc(OC)c1OC", "note": "(centres unmarked) [GSK1379761]", "%Inh": 0}, {"molecule": "Nc1ncnc2c1ncn2-c1cccc(F)c1", "note": "[SKF-97560]", "%Inh": 0}, {"molecule": "CCC(=O)c1c(-c2ccccc2)c2cc(Cl)ccc2c(=O)n1Cc1cc(C(=O)NC2CC2)n(C)n1", "%Inh": 0}, {"molecule": "Nc1n[nH]c2ncc(-c3ccccc3)cc12", "note": "[SB-517081]", "%Inh": 9}, {"molecule": "Cc1nc(N(C)[C@H]2CN(C(=O)CC#N)CC[C@H]2C)c2cc[nH]c2n1", "%Inh": 3}, {"molecule": "CC(C)(C)c1ccc(C(=O)Nc2cn3cc(-c4ccccc4)ccc3n2)cc1", "%Inh": 0}, {"molecule": "FC(F)(F)c1ccc(-c2ncn(CCCN3CCOCC3)c2-c2ccncc2)cc1", "note": "[SB-217780]", "%Inh": 33}, {"molecule": "O=C(Nc1n[nH]c2nc(-c3ccccc3)c(Cl)cc12)C1CC1", "note": "[SB-734909]", "%Inh": 0}, {"molecule": "COc1ccc(-c2cc3c(C)nc(N)nc3n([C@H]3CC[C@H](OCCO)CC3)c2=O)cn1", "%Inh": 0}, {"molecule": "Cc1ccc(-c2ccc3c(ccc4sc5c(c43)NC[C@@H](C)N=C5N(C)C)n2)cn1", "%Inh": 0}, {"molecule": "Nc1n[nH]c2nnc(-c3ccccc3)c(-c3ccccc3)c12", "note": "[GW554060]", "%Inh": 13}, {"molecule": "CCC(=O)c1c(-c2ccccc2)c2cc(Cl)ccc2c(=O)n1Cc1ccc(C(=O)O)cc1", "%Inh": 1}, {"molecule": "CCS(=O)(=O)c1ccc(OC)c(Nc2ncc(-c3ccc(F)cc3)o2)c1.Cl", "note": "[GW591947]", "%Inh": 0}, {"molecule": "CCS(=O)c1ccc(-c2coc3ccc(-c4nnc(C)o4)cc23)cc1", "note": "(centres unmarked)", "%Inh": 0}, {"molecule": "O=C(NCc1cccs1)c1cc(C(=O)c2c(Cl)cccc2Cl)c[nH]1", "note": "[GW823670]", "%Inh": 0}, {"molecule": "COc1cccc(C2=C(N(C)c3ccccc3)C(=O)NC2=O)c1", "note": "[SB-334865]", "%Inh": 1}, {"molecule": "OCCCNc1nccc(-c2c(-c3cccc(C(F)(F)F)c3)nn3cc(C(F)(F)F)ccc23)n1", "note": "[GW630813]", "%Inh": 0}]}, {"tested_on": "CSNK1A1", "conditions": "concentration: 1 μM, replicates: in singlicate; n = 1", "units": {"%Inh": "%"}, "values": [{"molecule": "CCCC(=O)Nc1n[nH]c2ncc(-c3cccc4ccccc34)cc12", "note": "[SB-642057]", "%Inh": 0}, {"molecule": "Nc1nc(N)c2nc(-c3ccccc3)[nH]c2n1", "note": "[SKF-12778]", "%Inh": 52}, {"molecule": "Cl.c1ccc(Cn2cnc3cc(Nc4ncnc5ccccc45)ccc32)cc1", "note": "[GW272142]", "%Inh": 0}, {"molecule": "COc1cccc(-n2cnc3c(N)ncnc32)c1", "note": "[SKF-97416]", "%Inh": 31}, {"molecule": "COC(=O)c1c(-c2ccccc2)c2cc(Br)ccc2c(=O)n1Cc1ccc(S(C)(=O)=O)cc1", "%Inh": 30}, {"molecule": "COc1cccc(C2=C(Nc3cccc(C(=O)O)c3)C(=O)NC2=O)c1", "note": "[SB-390770]", "%Inh": 0}, {"molecule": "O=C1NC(=O)C(c2ccccc2)=C1Nc1cccc(O)c1", "note": "[SB-390534]", "%Inh": 19}, {"molecule": "O=c1cc(N2CCOCC2)nc2n(Cc3ccc(F)c(Cl)c3)ccn12", "note": "[GSK2297099]", "%Inh": 0}, {"molecule": "Cc1nnc(-c2ccc3ncn(-c4ccc(S(C)=O)cc4)c3c2)o1", "note": "(centres unmarked)", "%Inh": 0}, {"molecule": "CCc1nc(-c2cccc(C)c2)c(-c2ccncc2)s1", "%Inh": 58}, {"molecule": "CCn1c(-c2ccoc2)nc2cnccc21", "note": "[SB-733887]", "%Inh": 0}, {"molecule": "COc1cc2ncn(-c3cc(OCc4ccc(S(C)(=O)=O)cc4)c(C(N)=O)s3)c2cc1OC", "note": "[GW869979]", "%Inh": 0}, {"molecule": "COc1ccc(-c2coc3ccc(-c4nnc(SCc5cccc(C#N)c5)o4)cc23)cc1", "%Inh": 10}, {"molecule": "Fc1cccc(CSc2nnc(-c3ccc4c(c3)CCO4)o2)c1", "%Inh": 8}, {"molecule": "Cc1ccc(Oc2ccc(Nc3ncnc4cc[nH]c34)cc2C)cn1", "%Inh": 8}, {"molecule": "COc1ccc(-n2cnc3c(N)ncnc32)cc1", "note": "[SKF-97236]", "%Inh": 33}, {"molecule": "COc1cc(Nc2nccc(N3CCC(NC(=O)C(C)c4ccc(Cl)cc4)C3)n2)cc(OC)c1OC", "note": "(centres unmarked) [GSK1379757]", "%Inh": 0}, {"molecule": "Cc1nn2c(=O)cc(N3CCOCC3)nc2n1Cc1cccc(Cl)c1Cl", "note": "[GSK2342769]", "%Inh": 0}, {"molecule": "COc1ccc(-c2cc3c(C)nc(N)nc3n([C@H]3CC[C@H](O)CC3)c2=O)cn1", "%Inh": 13}, {"molecule": "COc1cc2ncn(-c3cc(OCc4ccncc4)c(C(N)=O)s3)c2cc1OC", "note": "[GSK336313]", "%Inh": 0}, {"molecule": "COc1cc(Nc2nccc(N3CCC(NC(=O)C4COc5ccccc5O4)C3)n2)cc(OC)c1OC", "note": "(centres unmarked) [GSK1379761]", "%Inh": 0}, {"molecule": "Nc1ncnc2c1ncn2-c1cccc(F)c1", "note": "[SKF-97560]", "%Inh": 16}, {"molecule": "CCC(=O)c1c(-c2ccccc2)c2cc(Cl)ccc2c(=O)n1Cc1cc(C(=O)NC2CC2)n(C)n1", "%Inh": 11}, {"molecule": "Nc1n[nH]c2ncc(-c3ccccc3)cc12", "note": "[SB-517081]", "%Inh": 0}, {"molecule": "Cc1nc(N(C)[C@H]2CN(C(=O)CC#N)CC[C@H]2C)c2cc[nH]c2n1", "%Inh": 0}, {"molecule": "CC(C)(C)c1ccc(C(=O)Nc2cn3cc(-c4ccccc4)ccc3n2)cc1", "%Inh": 0}, {"molecule": "FC(F)(F)c1ccc(-c2ncn(CCCN3CCOCC3)c2-c2ccncc2)cc1", "note": "[SB-217780]", "%Inh": 21}, {"molecule": "O=C(Nc1n[nH]c2nc(-c3ccccc3)c(Cl)cc12)C1CC1", "note": "[SB-734909]", "%Inh": 0}, {"molecule": "COc1ccc(-c2cc3c(C)nc(N)nc3n([C@H]3CC[C@H](OCCO)CC3)c2=O)cn1", "%Inh": 24}, {"molecule": "Cc1ccc(-c2ccc3c(ccc4sc5c(c43)NC[C@@H](C)N=C5N(C)C)n2)cn1", "%Inh": 6}, {"molecule": "Nc1n[nH]c2nnc(-c3ccccc3)c(-c3ccccc3)c12", "note": "[GW554060]", "%Inh": 0}, {"molecule": "CCC(=O)c1c(-c2ccccc2)c2cc(Cl)ccc2c(=O)n1Cc1ccc(C(=O)O)cc1", "%Inh": 0}, {"molecule": "CCS(=O)(=O)c1ccc(OC)c(Nc2ncc(-c3ccc(F)cc3)o2)c1.Cl", "note": "[GW591947]", "%Inh": 0}, {"molecule": "CCS(=O)c1ccc(-c2coc3ccc(-c4nnc(C)o4)cc23)cc1", "note": "(centres unmarked)", "%Inh": 1}, {"molecule": "O=C(NCc1cccs1)c1cc(C(=O)c2c(Cl)cccc2Cl)c[nH]1", "note": "[GW823670]", "%Inh": 0}, {"molecule": "COc1cccc(C2=C(N(C)c3ccccc3)C(=O)NC2=O)c1", "note": "[SB-334865]", "%Inh": 0}, {"molecule": "OCCCNc1nccc(-c2c(-c3cccc(C(F)(F)F)c3)nn3cc(C(F)(F)F)ccc23)n1", "note": "[GW630813]", "%Inh": 0}]}]}
